Screening results deposited in PubChem BioAssay by Buhrlage Lab, Dana-Farber Cancer Institute and Novartis Institutes for BioMedical Research (Cambridge, Mass).
In the library only some 9.2% were active in any assay of this set; here they are far more common.
USP7 inh – inhibitors of human USP7 deubiquitinase; hit rate 0.3% among 47,000; Ubiquitin carboxyl-terminal hydrolase 7 (Homo sapiens), Q93009; AID 1645854, 2021; purified USP7, Ub-rhodamine cleavage fluorescence; inhibition, % at 20 µM
USP17 inh – inhibitors of human USP17 deubiquitinase. purified USP17, Ub-rhodamine cleavage fluorescence, 3 h. hit rate 6.5% among 47,000. AID 1645855, 2021. inhibition, % at 50 µM
USP8 block – inhibitors of human USP8 deubiquitinase. Ubiquitin carboxyl-terminal hydrolase 8 (Homo sapiens), P40818. purified USP8, Ub-rhodamine cleavage fluorescence, 30 min. inhibition, % at 20 µM. hit rate 4.2% among 47,000
OTUD3 inh – inhibitors of human OTUD3 deubiquitinase | OTU domain-containing protein 3 (Homo sapiens), Q5T2D3 | purified OTUD3, Ub-rhodamine fluorescence, 2 h | inhibition, % at 25 µM | hit rate 0.7% among 47,000 | AID 1645858, 2021
UCHL1 block – inhibitors of human UCHL1 deubiquitinase. Ubiquitin carboxyl-terminal hydrolase isozyme L1 (Homo sapiens), P09936. purified UCHL1, Ub-rhodamine cleavage fluorescence. inhibition, % at 20 µM. hit rate 0.2% among 47,000
USP10 block – inhibitors of human USP10 deubiquitinase; Ubiquitin carboxyl-terminal hydrolase 10 (Homo sapiens), Q14694; inhibition, % at 20 µM; purified USP10, Ub-rhodamine fluorescence, 60 min; AID 1645856, 2021; hit rate 1.1% among 47,000
Starred values were filed as active, the others as inactive. Cut-off read from the data, not from the text of the source: active = inhibition above about 30%; inactive = the rest.

SMILES	USP7 inh	USP17 inh	USP8 block	OTUD3 inh	UCHL1 block	USP10 block
CCc1ccccc1NC(=O)N1CCCC(CN2CCc3ccccc3C2)C1 (configuration not stated)	0	-1	11	9	-1	-1
O=C1C=C[C@]23Oc4ccc(O)c5c4[C@](Oc4cccc1c42)(O3)C1OC1[C@@H]5O (some centres not stated)	-3	45*	5	1	4	-1
Cc1cccc(NC(=O)Cn2cnc3c(c(C)c(C)n3-c3ccccc3)c2=O)c1	0	23	0	0	1	-1
Cc1noc(-c2csc(C(=O)NCc3ccc(F)cc3)n2)n1	-2	0	-3	-12	1	0
CSc1ncccc1C(=O)OCc1ccc(Cl)c(Cl)c1	8	45*	13	2	1	10
Cc1ccc(/C=C/C(=O)Cc2ccccc2)cc1	7	41*	23	22	7	9
Cc1cnc(NC(=O)c2ccccc2-c2ccccc2)s1	0	13	4	19	1	3
O=C(CCc1nnc2n(Cc3ccccc3Cl)c(=O)c3ccccc3n12)NCc1ccccc1	7	18	47*	11	0	15
COc1ccc(-c2cc(NC(=O)c3ccccc3F)n(C3CCS(=O)(=O)C3)n2)cc1 (configuration not stated)	3	-11	-20	-3	-1	3
O=C(Nc1ccccc1F)c1sccc1Oc1ccc([N+](=O)[O-])cc1F	-3	45*	87*	17	4	9
CCOC(=O)c1ccc(NC(=O)Cn2c(=O)n(CC(=O)NCc3ccco3)c(=O)c3ccccc32)cc1	-3	41*	11	17	0	35*
Cc1cc(C)nc(-n2nc(C)cc2NC(=O)c2ccc3c(c2)OCO3)n1	3	-5	-27	1	1	-1
COCCCn1c(C(=O)Nc2cccc(OC)c2)cc2c(=O)n3cccc(C)c3nc21	3	12	-11	0	-3	-4
O=C(Nc1cc(C(F)(F)F)cc(C(F)(F)F)c1)c1ccc(-c2ccccn2)s1	9	19	-5	8	2	15
C=C(CC[C@@H](C)[C@H]1CC[C@@H]2[C@]1(C)C[C@@H](O)[C@@]13C[C@@]14C(=O)C[C@H](O)[C@@](C)(C(=O)O)[C@@H]4C(=O)C[C@]23O)C(C)C	-145	35*	-9	0	-3	14
COc1ccc(Oc2nc(F)c(Cl)c3c2N(CC2CCCO2)CCS3(=O)=O)cc1 (configuration not stated)	-25	33*	69*	6	6	5
COc1ccc(OC)c(NC(=O)CN2CCC(c3nc4ccccc4[nH]3)CC2)c1	12	-14	-2	-13	-7	-3
Cc1nn(-c2ccccc2)c2c1N=C1C(Cl)=CC(Cl)=CN1C21C(=O)Nc2ccccc21 (configuration not stated)	65*	82*	94*	12	15	4
COc1ccc(C2NC(=O)NC(C)=C2C(=O)c2ccccc2)cc1OCc1ccccc1 (configuration not stated)	-133	-143	-38	-183	-90	-5
CC1=C(Cn2c3cccc(=O)c-3nc3ccccc32)CCC(C)(C)C1	35*	78*	59*	74*	62*	58*
O=C(c1cccnc1)N1CCN(S(=O)(=O)c2cccc3nonc23)CC1	-2	-14	-50	-1	-6	0
Cc1ccccc1-c1noc(-c2cn(Cc3ccc(NC(=O)Cc4ccccc4)cc3)cn2)n1	-2	60*	37*	6	0	15
CC1Cc2ccccc2N1S(=O)(=O)c1cccc(C(=O)N2CCCc3ccccc32)c1 (configuration not stated)	5	-20	-47	-10	2	-5
COc1ccc(NS(=O)(=O)c2cc(NC(=O)CC(=O)c3ccc([N+](=O)[O-])cc3)ccc2Cl)cc1	7	49*	58*	-4	-1	58*
O=C(Nc1ccc(Cl)cc1F)c1cc(-c2ccncc2)n[nH]1	3	67*	-2	8	0	6
COC(=O)CN1Cc2c(C(=O)N3CC=CC3)ncn2-c2ccccc2S1(=O)=O	-5	-17	-1	-14	-7	-5
